# Measured values from PubChem BioAssay (NCATS).
# Inconclusive results are not listed. Calls of active or inactive are those of the source. Calls follow the shape of the dose curve; as a rule, active = well fitted cell-killing curve with a large enough effect; inconclusive = small, poorly fitted or top-dose-only effect; inactive = no such curve, though single readings can be large or run the other way.
# Experiment: qHTS of pediatric cancer cell lines to identify multiple opportunities for drug repurposing: Primary screen for A673 cells (AID 1347092); also: nearly all actives have a fitted effect of over 45% in size
# Details: A673 Ewing sarcoma viability, CellTiter-Glo ATP luminescence, 48 h; series mostly up to 46 µM
# Excerpt: Drug repurposing or repositioning has been offered as a strategy for drug development in oncology programs. This approach has special potential for childhood cancers and other rare or orphan diseases, where the expected return on new drug development has been a disincentive to pharmaceuticals. […] In this project we exploit the poly-pharmacology of drugs to discover new indications via phenotypic screening of a panel of 19 well-characterized cell lines derived from solid tumors seen in children and adolescents. The goal is to identify approved drugs with previously unrecognized anticancer properties that has the potential to reveal new mechanisms and biological processes involved in carcinogenesis or drug resistance. We employed a titration-based paradigm (quantitative high-throughput screening or qHTS), where all compounds were tested at multiple concentrations for their effect on cell viability. Concentration-response curves (CRCs) were derived directly from the primary screen, and both potency and efficacy values were used to identify compounds with robust bioactivity profiles. We screened the NIH Chemical Genomics Center (NCGC) Pharmaceutical Collection (NPC) and Mechanism Interrogation Plate (MIPE) small molecule collections of approved and investigational compounds against these cell lines; and measured metabolically active cells after 48 hours of compound treatment as a proxy for cell viability. […] Assay Submitter: Nathalia J. Martinez, National Center for Advancing Translational Sciences, National Institutes of Health, Rockville, MD, USA; email: natalia.martinez@nih.gov. Shen, M et al. Quantitative high-throughput phenotypic screening of pediatric cancer cell lines identifies multiple opportunities for drug repurposing. Oncotarget 2017 Dec 19;9(4):4758-4772. PMID 29435139.
# The cells were obtained from University of North Carolina (UNC), Pediatric Preclinical Testing Program (PPT), and Coriell Institute (CI). qHTS cell viability assay: Cells were assayed in growth media at a density of 500-1,000 cells/well. Five microliters of cells were dispensed into 1,536-well, white, solid-bottom, TC-treated plates (Greiner Bio One) using a multidrop dispenser and incubated at 37 degrees C, 5% CO2, under a humidified atmosphere for 5 hours. Twenty-three nanoliters of compounds and controls (neutral control DMSO or positive control bortezomib at final concentration of 2.3 uM) were subsequently transferred by Kalypsys pintool. For primary screens, the MIPE collection was tested at 11-point dilutions (final concentrations range from 0.78 nM to 46 µM) and the NPC collection at 8-point dilutions (final concentrations range from 0.59 nM to 46 µM). Compounds tested in follow-up screens were assayed at 11-point dilutions. Cells were incubated for 48 hours, followed by addition of 3 uL of CellTiter-Glo (Promega). After a 15min incubation at room temperature, samples were analyzed for luminescence intensity using a ViewLux High-throughput CCD imager equipped with clear filters.
# Potency is read from the fitted curve at half-maximal effect.
row,Structure (SMILES),Potency
1,CN[C@@H]1C[C@H]2O[C@@](C)([C@H]1OC)n1c3ccccc3c3c4c(c5c6ccccc6n2c5c31)C(=O)N[C@H]4O,296 nM (active)
2,Oc1cc(-c2nc(-c3ccccc3)[nH]c2-c2ccncc2)ccc1Cl,1480 nM (active)
3,CC[C@]12C=CCN3CC[C@@]4(c5cc([C@@]6(C(=O)OC)C[C@H]7C[C@@H](C(C)(F)F)CN(Cc8c6[nH]c6ccccc86)C7)c(OC)cc5N(C)[C@H]4[C@@](O)(C(=O)OC)[C@H]1OC(C)=O)[C@@H]32,4.7 nM (active)
4,C=CCNC1=C2C[C@@H](C)C[C@H](OC)[C@@H](O)[C@@H](C)C=C(C)[C@H](OC(N)=O)[C@@H](OC)C=CC=C(C)C(=O)NC(=CC1=O)C2=O,1480 nM (active)
5,Cn1cc(-c2cnn3c(N)c(Br)c([C@H]4CCCNC4)nc23)cn1,59 nM (active)
6,COc1ccc2c(c1OC)C(=O)OC2[C@H]1c2c(cc3c(c2OC)OCO3)CCN1C (stereo not given in full),74.3 nM (active)
7,C#C[C@]1(O)CC[C@@H]2[C@@H]3CCc4cc(O)ccc4[C@H]3CC[C@@]21C,14800 nM (active)
8,COc1cccc2c1C(=O)c1c(O)c3c(c(O)c1C2=O)C[C@@](O)(C(=O)CO)C[C@H]3O[C@H]1C[C@H](N)[C@H](O)[C@H](C)O1,235 nM (active)
9,Cc1cc(O)c2c(c1)C(=O)c1cccc(O)c1C2=O,inactive
10,O=C(Nc1cccc(Nc2ncc(Br)c(NCCc3cnc[nH]3)n2)c1)N1CCCC1,11800 nM (active)
11,O=c1c(O)c(-c2ccc(O)c(O)c2)oc2cc(O)ccc12,29600 nM (active)
12,NC(=O)c1ncn([C@@H]2O[C@H](CO)[C@@H](O)[C@@H]2O)c1N,inactive
13,C[N+]1(C)[C@@H]2C[C@@H](OC(=O)C(O)(c3cccs3)c3cccs3)C[C@H]1[C@@H]1O[C@@H]12,inactive
14,CN(C)CCN1C(=O)c2cccc3cc(N)cc(c23)C1=O,14800 nM (active)
15,NC(=O)c1ncn([C@@H]2O[C@H](CO)[C@@H](O)[C@@H]2O)c1O,inactive
16,COc1ccc(Nc2cc(-c3cnc(N)nc3)nc(N3CCOCC3)n2)cn1,5900 nM (active)
17,COc1cccc2c1C(=O)c1c(O)c3c(c(O)c1C2=O)C[C@@](O)(C(=O)CO)C[C@@H]3O[C@H]1C[C@H](N)[C@H](OC2CCCCO2)[C@H](C)O1 (stereo not given in full),2350 nM (active)
18,CCNC(=O)Nc1ccc(-c2nc3c(c(N4CCOC[C@H]4C)n2)CCN(C2COC2)C3)cc1,1480 nM (active)
19,NC[C@H]1O[C@H](O[C@H]2[C@@H](O)[C@@H](O[C@H]3O[C@H](CO)[C@@H](O)[C@H](N)[C@@H]3O)[C@H](N)C[C@@H]2N)[C@H](N)C[C@H]1O,inactive
20,COc1ccc(C=Cc2cc(OC)c(OC)c(OC)c2)cc1NC(=O)[C@H](N)CO,9.3 nM (active)

row,Structure (SMILES),Potency
1,Cc1ccc(-n2[nH]c(C)c(N=Nc3cccc(-c4cccc(C(=O)O)c4)c3O)c2=O)cc1C,13300 nM (active)
2,CC(=O)NCC(=O)N1[C@H]2CC[C@H]1c1cc(Nc3ncc(C(F)(F)F)c(NC4CCC4)n3)ccc12,3720 nM (active)
3,CC(O)(C#Cc1ccc2c(c1)N(c1nc(N)ncc1Cl)CC2)c1nccs1 (stereo not given),5900 nM (active)
4,CC(C)N1[N]C(=C2C=c3cc(O)ccc3=N2)c2c(N)ncnc21,1480 nM (active)
5,Cc1nc(NC(=O)N2CCC[C@@H]2C(N)=O)sc1-c1ccnc(C(C)(C)C(F)(F)F)c1,9350 nM (active)
6,CCOc1cc2ncc(C#N)c(Nc3ccc(OCc4ccccn4)c(Cl)c3)c2cc1NC(=O)C=CCN(C)C,74.3 nM (active)
7,CCc1c(O)cc(O)c(C(=O)c2ccc(OCCN3CCOCC3)c(OC)c2)c1CC(=O)N(CCOC)CCOC,935 nM (active)
8,Cc1ncc(-c2ccnc(Nc3ccc(S(C)(=O)=O)cc3)n2)n1C(C)C,935 nM (active)
9,N#CC(=C(O)c1ccc(Cl)cc1Cl)c1nc2cc(Cl)ccc2c(=O)[nH]1,inactive
10,C=CC(=O)Nc1ccc2ncnc(Nc3ccc(OCc4cccc(F)c4)c(Cl)c3)c2c1,1 nM (active)
11,CC(C=CC1=C(C)CCCC1(C)C)=CC=CC(C)=CC(=O)Nc1ccc(O)cc1,2700 nM (active)
12,Nc1nc(=O)n([C@H]2CSC(CO)O2)cc1F (stereo not given in full),inactive
13,CN(N=O)C(=O)N[C@H]1C(O)OC(CO)[C@@H](O)[C@H]1O (stereo not given in full),inactive
14,CCOC(=O)N1CCN([N+]([O-])=NOc2ccc([N+](=O)[O-])cc2C#N)CC1,1180 nM (active)
15,CCCCCN=C(N)NN=Cc1c[nH]c2ccc(OC)cc12,9350 nM (active)
16,CC[C@@]1([C@@H]2O[C@@H]([C@H]3O[C@@](O)(CO)[C@H](C)C[C@H]3C)C[C@H]2C)CC[C@H]([C@]2(C)CC[C@]3(C[C@H](O)[C@@H](C)[C@@H]([C@@H](C)[C@@H](OC)[C@H](C)C(=O)O)O3)O2)O1,162 nM (active)
17,CC(C=CC=C(C)C=CC1=C(C)CCCC1(C)C)=CC=CC=C(C)C=CC=C(C)C=CC1=C(C)CCCC1(C)C,5900 nM (active)
18,O=C(C[C@@H]1CC=CCCC(=O)O[C@H](c2ccccc2)CNC1=O)NCc1ccc(Cl)cc1,inactive
19,O=C(C=CC#Cc1cccc(NS(=O)(=O)c2ccccc2)c1)NO,1480 nM (active)
20,C=Cc1c(C)c2cc3nc(cc4[nH]c(cc5nc(cc1[nH]2)C(C)=C5CCC(=O)O)c(CCC(=O)OC)c4C)[C@@]1(C)C3=CC=C(C(=O)OC)[C@H]1C(=O)OC,37.2 nM (active)
